Data: the supplement of paper PMC3334620
In all, about 33,000 sequences were measured (“E-score (-0.5 to 0.5)”: median about -0.017, highest 2% from about 0.3 on). The list comes from a sample in which the highest values are over-represented; it also holds similar and randomly drawn sequences.

molecular target: T1, Sut1 (UniProt P53032); test: PBM E-score (8-mer binding enrichment) (E-score (-0.5 to 0.5)); higher = stronger / more preferred TF binding; conditions: protein concentration: 200 nM; construct: GST-full length
T1 sequence: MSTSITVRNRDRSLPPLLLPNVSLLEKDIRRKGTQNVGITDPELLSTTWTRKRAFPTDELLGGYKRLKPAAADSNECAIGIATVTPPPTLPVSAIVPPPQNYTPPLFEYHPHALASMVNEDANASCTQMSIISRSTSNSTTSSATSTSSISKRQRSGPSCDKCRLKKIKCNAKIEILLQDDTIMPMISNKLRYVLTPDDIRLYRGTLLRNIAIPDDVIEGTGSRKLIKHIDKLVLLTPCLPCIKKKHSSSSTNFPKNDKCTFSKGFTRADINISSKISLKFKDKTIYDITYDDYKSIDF
Method in brief: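 Bound GST-tagged yeast transcription factors, applied at about 100-200 nM to double-stranded universal all-10-mer Agilent arrays, were detected with fluorescent anti-GST. Scans were normalised with masliner. A modified Wilcoxon-Mann-Whitney statistic, the E-score, was assigned to each ungapped eight-base word pooled with its reverse complement by the Universal PBM Analysis Suite.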

Row | Sequence | PBM E-score
1 | CGTCTCGA | -0.113
2 | CAGGGAGC | -0.326
3 | AGAGTTAC | -0.117
4 | AGAGTGGA | -0.0219
5 | CTCCGTCA | 0.369
6 | ATCTGAGC | 0.113
7 | ATTAATTG | 0.187
8 | CGAGTAGA | -0.0364
9 | AAAAAGTA | 0.125
10 | AAGATCAA | 0.0587
11 | GACACTGA | 0.0506
12 | CCCCCGAA | -0.0826
13 | ACATTGGC | -0.21
14 | ATGGCCTA | -0.0487
15 | CTAACTAA | 0.142
16 | CTCCTAAG | -0.111
17 | AGAGCACA | -0.0607
18 | TAAAAATA | 0.249
19 | AGCCAGCG | -0.249
20 | CCCCCGGG | -0.174
21 | CTCCGCTA | 0.301
22 | ATAATATG | 0.286
23 | ACGGAAAT | 0.344
24 | GCCGGACC | 0.198
25 | AAATATTT | 0.31

Row | Sequence | PBM E-score
26 | CGGAGAGC | 0.109
27 | CTAACTAG | 0.302
28 | AGCTAGGC | -0.232
29 | ACAGCAAA | 0.127
30 | AATCGGCA | 0.107
31 | CTAGTTGC | -0.0129
32 | TCGATCAA | -0.00575
33 | CTCCGAAG | 0.457
34 | AACTTATA | 0.31
35 | AGTCTCCG | 0.316
36 | CAATTTTA | 0.234
37 | AAATGATA | 0.337
38 | CTGACCTC | -0.121
39 | AACTCGAA | -0.0516
40 | GCTCATGA | -0.172
41 | AGCGTAGC | -0.0963
42 | ATATAACA | 0.309
43 | AATAAATG | 0.179
44 | CAGCTATC | -0.207
45 | ACTAAAAG | 0.214
46 | CAATGATA | 0.144
47 | AGTCCGTA | 0.445
48 | AAGAGCGG | 0.0491
49 | ACGGAGTG | 0.42
50 | GGCTTTCA | 0.0417

Row | Sequence | PBM E-score
51 | ATCCCAGC | -0.107
52 | GACCCCGA | 0.0897
53 | CAAAGTCC | 0.282
54 | ACCGACAC | 0.0514
55 | TAAGAATA | -0.086
56 | ATTCCAAG | 0.0681
57 | AAACCTAT | 0.123
58 | CGAGTCCC | 0.014
59 | ATCCGATA | 0.215
60 | CCGGAATC | 0.326
61 | ATTTTCGA | 0.0872
62 | CAATCGAG | -0.309
63 | CAGCTTGG | 0.0282
64 | AAACTGAA | 0.171
65 | GTACCGGA | 0.342
66 | CCCGGACC | 0.339
67 | AAGGGGGA | -0.0309
68 | ACCGGACA | 0.234
69 | ATATTTAA | 0.303
70 | TAACAGGA | 0.0331
71 | AAAGTTCT | 0.149
72 | GGCTTTAC | 0.113
73 | ATGTAATA | 0.307
74 | GGGACTAA | -0.0778
75 | ACGGAGTA | 0.473

Row | Sequence | PBM E-score
76 | TAATGAAA | 0.154
77 | GTCCGGAC | 0.469
78 | AGCATTGA | -0.0961
79 | AATCGGTG | 0.0417
80 | TAACTGCA | 0.0867
81 | AGTCCGCG | 0.435
82 | CTATCAAC | 0.208
83 | ATACGGTG | 0.0347
84 | CGGACTGA | 0.298
85 | ACGGTCCT | -0.258
86 | AAATATTA | 0.227
87 | AACTTACT | 0.0273
88 | ATCTAGGG | -0.097
89 | CATCTCCC | -0.138
90 | GTCCGTGA | 0.251
91 | TTAATTAA | 0.0737
92 | TAATCGCA | -0.0128
93 | TGGGAGAA | -0.07
94 | CAATTCCC | 0.072
95 | CGAACTCA | -0.0187
96 | ACAGAACG | -0.0202
97 | CCTCCGTC | -0.0539
98 | AATAATAA | 0.304
99 | AGTTTTAT | 0.211
100 | TATAATCA | 0.203

Row | Sequence | PBM E-score
101 | TGTATAAA | 0.157
102 | ACGCGGAA | 0.112
103 | ACAGGACC | -0.108
104 | ATAAAGAA | 0.19
105 | ATTGTCCA | -0.0211
106 | TCACCGCA | -0.0955
107 | GCGACTCC | 0.119
108 | ACGGACTC | 0.393
109 | AGACTTGA | 0.0388
110 | AGGATTTG | 0.0444
111 | AAAATTAG | 0.155
112 | ATGTGGGG | -0.203
113 | CAAAGTTG | -0.0132
114 | AGAGTCCA | -0.0986
115 | ACGTCTCA | -0.0462
116 | CGTGCAGA | -0.148
117 | AAGCTCCT | -0.112
118 | ATATACTA | 0.305
119 | GTACCGCA | 0.102
120 | AAGTTATA | 0.186
121 | AGTAGACC | -0.172
122 | TCGGAACA | 0.303
123 | CATTCTGA | 0.00217
124 | AAACCGGT | -0.0411
125 | CTAACGGA | 0.305

Row | Sequence | PBM E-score
126 | ACCTCTAG | -0.0682
127 | TACAGCGA | -0.145
128 | AATTGAAC | 0.0105
129 | GGGAGACC | -0.235
130 | CTGGTTTA | -0.0882
131 | ACATCGCA | -0.067
132 | CATCCGAA | 0.151
133 | GGAAGCCC | -0.0417
134 | ATTGAAAT | 0.311
135 | TCACGGAA | 0.238
136 | GATATTAA | 0.285
137 | AAACCGGA | 0.309
138 | ACACCCTA | -0.127
139 | AGGAGGAG | -0.183
140 | CTTTCGGC | 0.0219
141 | AAGGGATG | -0.0899
142 | GCACCGGA | 0.338
143 | ATTTCGAG | 0.164
144 | GCGGAGGA | -0.161
145 | CCCCGTCC | -0.194
146 | ATCCGGTA | 0.135
147 | AGGTCGGC | -0.131
148 | AACTCGGG | -0.135
149 | GTAAGAAC | 0.215
150 | ACCGGACT | 0.485

Row | Sequence | PBM E-score
151 | AAGTCCAT | 0.0246
152 | ATCGCTAC | -0.0624
153 | GGCTAATA | 0.17
154 | CCCAACGC | -0.103
155 | GCACCCAC | -0.155
156 | CAATTTAA | 0.317
157 | CGTCCGCA | -0.177
158 | GTTCGGTA | 0.141
159 | ATACTGGG | -0.138
160 | GACTCGGC | -0.033
161 | GCATCGGA | 0.348
162 | AATAATTC | 0.268
163 | TCGGATAA | 0.318
164 | TGGCGACA | -0.207
165 | CTGGAGTA | 0.0562
166 | AGATTTAA | 0.00422
167 | CCAACTCG | -0.141
168 | CCGGACTA | 0.48
169 | GTGACGAA | -0.0161
170 | GGGGGTTA | -0.405
171 | CTCGCCAG | -0.204
172 | CACTTTGC | 0.0519
173 | AGCCTAGA | -0.224
174 | CCGGAGGC | 0.156
175 | AAGGCTAA | 0.0404
